Out of some 310,000 compounds screened, about 14,000 (4.5%) showed an effect of 50% or more. Effects have a minus sign here. Many of the other results were omitted from the sample, so strong results are more common in it than they were.
target: human ether-à-go-go-related gene (hERG) potassium channel (human, UniProt Q12809); assay: primary screen, population patch clamp on CHO cells stably expressing hERG; higher = less effect of the substance
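Also: peak tail current of the secondary pulse compared with the same well before compound.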

Chain of human ether-à-go-go-related gene (hERG) potassium channel (Q12809 whole entry, looked up): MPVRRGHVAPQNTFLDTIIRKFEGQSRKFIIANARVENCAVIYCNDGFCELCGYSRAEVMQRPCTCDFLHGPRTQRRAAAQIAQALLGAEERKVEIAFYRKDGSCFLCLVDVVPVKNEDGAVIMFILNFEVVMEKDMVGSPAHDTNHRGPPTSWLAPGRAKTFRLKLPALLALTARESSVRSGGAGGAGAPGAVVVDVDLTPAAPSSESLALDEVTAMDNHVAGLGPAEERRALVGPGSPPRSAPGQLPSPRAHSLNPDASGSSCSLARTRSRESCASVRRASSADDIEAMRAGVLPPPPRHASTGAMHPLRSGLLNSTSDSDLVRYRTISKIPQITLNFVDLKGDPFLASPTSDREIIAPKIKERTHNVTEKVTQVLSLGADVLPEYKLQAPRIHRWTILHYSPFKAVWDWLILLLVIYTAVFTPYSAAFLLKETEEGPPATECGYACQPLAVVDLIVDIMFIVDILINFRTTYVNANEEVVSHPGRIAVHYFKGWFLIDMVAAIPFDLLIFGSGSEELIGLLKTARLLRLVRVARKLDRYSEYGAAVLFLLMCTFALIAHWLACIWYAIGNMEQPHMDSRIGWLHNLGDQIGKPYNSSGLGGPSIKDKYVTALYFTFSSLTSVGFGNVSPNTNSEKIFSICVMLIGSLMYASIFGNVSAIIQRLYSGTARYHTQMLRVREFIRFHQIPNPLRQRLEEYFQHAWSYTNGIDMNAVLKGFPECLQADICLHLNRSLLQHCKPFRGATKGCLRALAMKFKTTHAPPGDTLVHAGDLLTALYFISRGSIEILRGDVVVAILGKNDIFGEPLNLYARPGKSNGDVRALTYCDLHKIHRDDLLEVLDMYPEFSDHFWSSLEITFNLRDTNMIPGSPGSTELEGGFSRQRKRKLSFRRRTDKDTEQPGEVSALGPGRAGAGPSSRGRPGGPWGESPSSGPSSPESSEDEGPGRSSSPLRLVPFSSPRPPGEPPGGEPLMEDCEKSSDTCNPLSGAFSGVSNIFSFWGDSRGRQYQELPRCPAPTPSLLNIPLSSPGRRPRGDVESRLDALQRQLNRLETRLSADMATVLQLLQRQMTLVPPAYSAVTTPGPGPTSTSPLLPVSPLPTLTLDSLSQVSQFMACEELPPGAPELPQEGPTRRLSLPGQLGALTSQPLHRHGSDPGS

SMILES | hERG current change (%, negative = inhibition) at 10uM [%]
Cc1[nH]c2ccccc2c1C(=O)C(C)OC(=O)c1ccccc1NCCO (stereo not drawn) | 15
CN(Cc1cn[nH]c1-c1ccc2c(c1)OCO2)C1CCOCC1 | 12.7
Cc1cc(C)cc(C(=O)Nc2ccncc2)c1 | 7.83
Cc1ccccc1N1CCN(CC(=O)Nc2ccccc2C(=O)NC2CC2)CC1 | -62.4
C=C[C@@]12CN(C)[C@H]3[C@H]1[C@@]1(C(=O)Nc4ccccc41)C1CC2[C@@H]3CO1 | 13
O=C(OCc1ccc([N+](=O)[O-])cc1)c1cc(S(=O)(=O)N2CCCCC2)ccc1N1CCOCC1 | -75.9
CN(C)CCCN=Cc1c(O)n(Cc2ccccc2)c(=O)c2ccccc12 | -64.5
Cc1c(NC(=O)CSc2n[nH]c(-c3ccccc3)n2)c(=O)n(-c2ccccc2)n1C | 3.93
CN(CCC#N)C(=O)COC(=O)c1ccc2c(=O)n3c(nc2c1)CCC3 | 35
CC(C)c1ccc2oc(=O)cc(CN3CCN(c4ccccc4)CC3)c2c1 | -10.4
CN(C)CCOC(=O)C12CC3(C)CC(C)(CC(C)(C3)C1)C2.Cl | -7.13
Cc1cc(C)c(S(=O)(=O)N2CCOC2CNC(=O)C(=O)NCCc2ccc(S(N)(=O)=O)cc2)c(C)c1 (stereo not drawn) | -17.8
CCCCN=C1NN=C(c2cccc([N+](=O)[O-])c2)CS1.Cl | -4.82
O=C(Cn1cnc2c(cnn2-c2ccccc2Cl)c1=O)N1CCc2ccccc21 | -0.441
Cl.O=C(NC1CCN(Cc2ccccc2)CC1)c1cccc(OC(F)F)c1 | -74.1
CC1=CC(=O)C=C(C)C1=NOC(=O)c1cccc([N+](=O)[O-])c1 | 9.59
Cc1cnc(C(=O)OCC(=O)N(C)CC(=O)Nc2ccccc2Cl)cn1 | -2.14
O=C(NCc1cccs1)C1CCN(S(=O)(=O)c2ccc(Br)s2)CC1 | -14.8
O=C(Nc1ccccc1Cl)c1cc(S(=O)(=O)N2CCCCC2)ccc1N1CCOCC1 | -39.7
CCOC(=O)[C@@H](CCc1ccccc1)N[C@H](C)C(=O)N1[C@H](C(=O)O)C[C@@H]2CCC[C@@H]21 | 15.9
CCOC(=O)N1CCC(NC(=O)C2CCCN(c3nc4ccccc4o3)C2)CC1 (stereo not drawn) | -28.4
O=C(CSc1ccccc1)OCC(=O)N1CCN(C(=O)c2ccco2)CC1 | -27
Cc1c(C(=O)NC(C)CCc2ccccc2)cccc1[N+](=O)[O-] (stereo not drawn) | -18.2

SMILES | hERG current change (%, negative = inhibition) at 10uM [%]
CCN(CC)CCn1c2c(c(SCC(=O)Nc3ccccc3Cl)nc1=O)CCC2 | -59.8
COc1ccc(S(=O)(=O)NCc2ccc(C(=O)NCc3cccnc3)cc2)cc1 | -1.21
c1ccc2c(c1)c1ccccc1n1c(-c3ccc4c(c3)OCO4)nnc21 | 3.9
CC1CCN(C(=O)C2CCN(c3nnc(-n4cccc4)s3)CC2)CC1 | -12.1
O=C(/C=C/c1cccc([N+](=O)[O-])c1)NCCc1ccc(F)cc1 | -21.8
COC(=O)C(NNc1ccccc1C)(NC(=O)c1ccc(F)cc1)C(F)(F)F (stereo not drawn) | -1.2
CC(CCc1ccccc1)NC(=O)CN1CCN(Cc2ccc(Cl)cc2)C1=O (stereo not drawn) | -53.2
Cc1nn(Cc2c(Cl)cccc2Cl)c(C)c1NC(=O)CCCn1nc([N+](=O)[O-])c(Cl)c1C | -19.6
CCN(Cc1ccncc1)C(=O)c1cc(COc2c(C)cccc2C)on1 | -75.3
O=C(c1ccccc1)N1CCCC(c2nc3c(nnn3Cc3ccccc3)c(=O)[nH]2)C1 (stereo not drawn) | -3.63
Cc1occc1C(=O)N(C)CC1CCCN(CCc2ccccc2F)C1 (stereo not drawn) | -51.1
CN(C)S(=O)(=O)c1cccc(COC(=O)Cc2c(F)cccc2Cl)c1 | 9.75
CN(C)c1ccc2c3c(ccc(N(C)C)c13)C(=O)OC2 | -59.1
CCOCCn1c(COc2ccccc2)nc2ccccc21 | -33.6
C/C=C/c1ccc(OCCCCN2CCC(C)CC2)c(OC)c1 | -68.1
CCOC(=O)c1sc(NC(=O)CSc2nnc(Cc3ccccc3)o2)c(C(=O)OCC)c1C | 9.46
Cc1nn(CC(=O)NCCCN2CCC(Cc3ccccc3)CC2)c(=O)c2cc(-c3ccccc3)nn12 | -77
COc1ccc(/C(N)=N/OC(=O)c2ccc(C)c([N+](=O)[O-])c2)cc1 | -6.61
O=C(NCCc1ccccc1)c1ccc2nc3cc(Cl)ccc3c(=O)n2c1 | 14.1
COc1ccccc1N1CCN(C2CC(=O)N(c3cccc(Br)c3)C2=O)CC1 (stereo not drawn) | -53.7
CC(C)(CO)C(O)C(=O)NCCCO (stereo not drawn) | 11.5
CCC(C)(C)c1ccc(Oc2cccc(C(=O)O)c2)cc1 | 11.5
CC(NCCC(Cc1ccccc1)c1ccco1)c1ccccc1 (stereo not drawn) | -22

SMILES | hERG current change (%, negative = inhibition) at 10uM [%]
CN(C)c1nc(NCc2ccccc2)nc(N/N=C/c2ccc(Br)cc2)n1 | 13.3
Cc1oc(-c2ccccc2F)nc1CN1CCC(C(=O)NCc2cccnc2)CC1 | -26.7
O=C(COc1ccc(Br)cc1)N1CCOCC1 | -0.627
CC1=C(C)CS(=O)N(S(=O)(=O)c2ccccc2)C1 (stereo not drawn) | -16.3
COc1ccc(-c2ncc3ccccn23)cc1 | -5.24
Cc1cc(-n2nc(C)cc2C)n2ncc(-c3ccccc3)c2n1 | 16.2
CCOC(=O)C1=c2s/c(=C\c3cccnc3)c(=O)n2C(N)=C(C(=O)OC)C1c1cccnc1 (stereo not drawn) | 14.7
O=C(Nc1ccc(S(=O)(=O)Nc2ncccn2)cc1)c1cccc(S(=O)(=O)N2CCCC2)c1 | -4.1
CCOC(=O)c1cc2c(=O)n3ccccc3nc2n(Cc2ccco2)c1=NC(=O)c1cccnc1 | -37.4
C/C(=N/OC(=O)c1c(-c2ccccc2Cl)noc1C)c1cnccn1 | -7.04
C=CCn1cc(C=C2C(=O)N(C)C(=O)N(C)C2=O)c2ccccc21 | 23.9
CC1CN(S(=O)(=O)c2cccc(C(=O)Nc3ccc(S(=O)(=O)NC4=NCCCCC4)cc3)c2)CC(C)O1 (stereo not drawn) | -5.97
CC1CCCN(CCOc2cccc(Oc3ccccc3)c2)C1.O=C(O)C(=O)O (stereo not drawn) | -64.7
CCOc1ccc(C(=O)C(C)OC(=O)CN2C(=O)NC(C)(C)C2=O)cc1 (stereo not drawn) | -7.23
Br.NS(=O)(=O)c1ccc(Nc2nc(-c3ccccc3)cs2)cc1 | -26
COc1cc(OC)cc(-c2cc3nc(C)c(CCC(=O)NC(C)CCc4ccco4)c(C)n3n2)c1 (stereo not drawn) | -58.4
C=CCc1ccc(OCCOCCOc2cccc3cccnc23)c(OC)c1 | -29.3
CC(C)c1ccc(/C=N/NC(=O)c2cccc(S(=O)(=O)N3CCOCC3)c2)cc1 | 10.1
CCc1cc2c(CN3CCN(CCO)CC3)cc(=O)oc2cc1O | 15.6
COc1ccc(NC(=O)CN(C)C(=O)C(C)Sc2ccccc2)cc1 (stereo not drawn) | 5.43
N#Cc1ccsc1NC(=O)C1CCN(C(=O)c2ccc(F)cc2)CC1 | -45.7
NC(=O)C1CCN(C(=O)Cc2ccc(-c3ccccc3)cc2)CC1 | 1.65
O=C(CCCSc1nc2ccccc2[nH]1)NCc1ccccc1Cl | -19.3

SMILES | hERG current change (%, negative = inhibition) at 10uM [%]
Cc1ccc(S(=O)(=O)N2CCN(C(=O)COC(=O)CSc3cc(C)ccc3C)CC2)c(C)c1 | -6.13
CCCn1c(SCC(=O)N2CCN(c3ccccc3)CC2)nc2ccccc2c1=O | -56.7
CCOc1cccc(SCc2noc(C(=O)NCC3CCCO3)c2C(=O)O)c1 (stereo not drawn) | 32.2
Cc1cc(C)nc(NC(N)=NCCc2c[nH]c3ccccc23)n1 | 11.6
CC(C)C(C(=O)Nc1ccc(S(=O)(=O)N2CCOCC2)cc1)N1C(=O)c2ccccc2C1=O (stereo not drawn) | -16.2
Cc1ccccc1Cn1c(=O)n(CCCC(=O)NCc2ccco2)c(=O)c2ccccc21 | -15.5
COCC1CCCN(Cc2nc(-c3ccc4c(c3)OCO4)no2)C1 (stereo not drawn) | -5.71
COc1ccc(-c2nn(-c3ccccc3F)cc2CNCCn2nc(C)cc2C)cc1 | -50.2
CCN(CC)CCNc1nc(-n2nc(C)cc2C)nc2sc3c(c12)CC(C)(C)OC3 | -55.4
C=CCOc1ccccc1/C=c1\sc2nc(-c3oc4ccccc4c3C)nn2c1=O | -8.15
Cc1ccc(OCc2cc(C(=O)N3CCCCCCC3)no2)cc1C | 3.22
Cc1cc(=O)oc2cc(OCCc3ccccc3)ccc12 | -0.326
Cc1ccc(-n2c(C)cc(/C=N/Nc3ccc([N+](=O)[O-])cn3)c2C)cc1 | -4.67
CCCCCCN=C(C)c1c(O)n(CCCC)c(=O)[nH]c1=O | -8.21
O=C(c1ccc(C(F)(F)F)cc1)C1CCCN(C(=O)CCc2cnccn2)C1 (stereo not drawn) | -15.1
Cc1ccc(C2CC(c3ccccc3)=NN2c2ccccc2)o1 (stereo not drawn) | 4.42
Cc1cc(NC(=O)CSc2ccc3c(c2)OCCO3)no1 | -8.22
CN(C)P1(N(C)C)=Nc2c(c(N)nn2C)C(c2ccccc2)=N1 | -6.87
CC(OC(=O)C1CCCC1)C(=O)Nc1ncc(Cl)cc1Cl (stereo not drawn) | -2.36
COCCOC(=O)c1cc(C(=O)c2cc(F)ccc2O)coc1=N | 9.29
CCOc1ccc2nc(N3CCC(C(=O)NCCCN4CCOCC4)CC3)sc2c1 | -17.7
